Results on 46 compounds are retold here after PubChem BioAssay AID2685 (National Center for Advancing Translational Sciences (NCATS), 2010).

About 2,100 (0.66%) of roughly 320,000 compounds were called active. Roughly 53% stayed inconclusive and do not appear here. The sample holds actives, similar compounds and a random draw of the others, so the mix is not that of the screen. Calls come from the whole dose curve; as a rule, active = well fitted inhibition curve with a large enough effect in the signal ratio, with a control signal flat (not every such curve was filed as active); inconclusive = small, poorly fitted or top-dose-only effect, or effect the other way, or a change in a side signal; inactive = flat fitted curve, though single readings scatter; the % refers to the signal ratio.
Potency is the fitted concentration of half-maximal effect.

This experiment in a line: qHTS Assay for Lipid Storage Modulators in Drosophila S3 Cells.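 For cell number change: cells counted by Cell Tracker Red CMTPX staining in the red channel.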 For lipid storage change, negative = inhibition: % is set by controls: 0 for no effect and ±100 for the full control effect. The following applies: BODIPY lipid droplet fluorescence, 18-24 h, cells fed with added oleic acid; cell number change: measured here: cell count max response; series mostly up to 46.1 µM; lipid storage change, negative = inhibition: at the top concentration. Put shortly:
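Drosophila S3 cells got compounds at several concentrations plus oleic acid (400 uM solution). Laser-scanning cytometry with 488 nm excitation read lipid droplets at 500-530 nm and cells at 575-640 nm. Percent activity was relative to 20 uM Triacsin C.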
(In general: Quantitative high-throughput screening tests each substance at several concentrations.)
Take `N#Cc1cc(N2CCCCC2)c([N+](=O)[O-])cc1C#N`: the “lipid storage change, negative = inhibition” value is -18% (inactive) and the cell number change was determined as -3.02%.

Take `Cc1sc(-n2cccc2)c(C(=O)O)c1C`: the Potency was 1.84 µM (active) and the cell number change came to -19.7%. For the compound `CC1Cc2ccccc2N1C(=O)CSc1nnc(Cn2nnc3ccccc32)n1C` (centres undefined), the “lipid storage change, negative = inhibition” value was -0.751% (inactive) and the cell number change was -16.3%. In the same order, the values of `Cc1ccc(C)c(N2CCN(C(=O)Nc3ccc4c(c3)N(C)C(=O)CS4)CC2)c1` are 6.34% (inactive) and -6.47%. Regarding `Cn1c(=O)c2c(nc(NCc3ccco3)n2CC(O)CO)n(C)c1=O` (centres undefined), the “lipid storage change, negative = inhibition” value is -6.18% (inactive) and the cell number change was 9.76%. The like results for `Cc1ccc(Cc2cnc(NC(=O)c3cccs3)s2)cc1` were, in that order, -11.2% (inactive) and -12.1%. The like results for `Cc1ccsc1C(=O)OCC(=O)NC1CCS(=O)(=O)C1` (centres undefined) were, in that order, -5.35% (inactive) and 0.0545%. In the same order, the values of `C=CCn1c(SCc2ccc3c(c2)OCO3)nc2scc(-c3ccco3)c2c1=O` are 34.4% (inactive) and -2.61%.

With `CN1CCN(S(=O)(=O)c2cccc(C(=O)Nc3ccccc3N3CCCC3)c2)CC1`, the “lipid storage change, negative = inhibition” value is -27.5% (inactive) and the cell number change was 9.72%. With `COc1ccc(OC)c(S(=O)(=O)N2CCCC(C(=O)N3CCC(C(N)=O)CC3)C2)c1` (centres undefined), the “lipid storage change, negative = inhibition” value is 29.6% (inactive). In the case of `c1ccc(Cc2ccc(OCCn3ccnc3)cc2)cc1`, the Potency is 3.66 µM (active) and the cell number change stood at -8.07%.

For the compound `CC1CCCCC1NC(=O)COC(=O)Cc1ccc(Cl)cc1` (centres undefined), the “lipid storage change, negative = inhibition” value is 4.08% (inactive) and the cell number change came to -17.8%. Consider `Cc1cccc(C)c1OCc1nnc(SCC(=O)Nc2ccccc2F)o1`, for which the “lipid storage change, negative = inhibition” value was 29.6% (inactive) and the cell number change was -7.4%. The like results for `Cc1cccc(OCC(=O)Nc2ccc(S(=O)(=O)Nc3cc(C)nc(C)n3)cc2)c1` were, in that order, 1.01% (inactive) and 13.6%. With `COC(=O)CNc1nc(C2CC2)nc2c1nnn2Cc1ccccc1Cl`, the “lipid storage change, negative = inhibition” value was -17.4% (inactive) and the cell number change amounted to -11.7%. In the same order, the values of `COc1ccc(/C=C2\SC(=S)N(N3CCOCC3)C2=O)c(OC)c1` are 18% (inactive) and 7.5%. Regarding `O=C(/C=C/c1cccs1)Nc1nc(-c2ccccc2)cs1`, the “lipid storage change, negative = inhibition” value is 24.3% (inactive).

`CC[C@@H](NS(=O)(=O)c1ccc(C)cc1)C(=O)Oc1ccc2c3c(c(=O)oc2c1)CCC3`: the “lipid storage change, negative = inhibition” value is -5.22% (inactive) and the cell number change was 4.66%. For `Cc1nnsc1S(=O)c1ccccc1Cl` (centres undefined), the “lipid storage change, negative = inhibition” value was 14.1% (inactive) and the cell number change is -9.44%. On to `COC(=O)c1cn(CC(=O)N2C(C)CCCC2C)c2ccccc12` (centres undefined), for which the “lipid storage change, negative = inhibition” value is 1.45% (inactive) and the cell number change worked out at 9.64%. The like results for `COc1ccc(C(=O)CSc2nnc(C3CC3)n2N)cc1` were, in that order, -0.56% (inactive) and -1.83%. The like results for `Cc1ccccc1C(=O)Nc1ccnn1C1CCN(Cc2c(C)n(C)c3ccccc23)CC1` were, in that order, -18.4% (inactive) and 1.16%.

Take `COc1ccc(CNc2nc3ccccc3n2Cc2ccc(Cl)cc2)cc1OC`: the “lipid storage change, negative = inhibition” value was -0.203% (inactive) and the cell number change was -0.354%. On to `COc1cccc(NC(=O)CSc2nnc(Cn3nnc4ccccc43)n2C)c1`, for which the “lipid storage change, negative = inhibition” value was -5.06% (inactive) and the cell number change was 1.13%. `CCOc1ccccc1NCc1cc(=O)oc2cc(C)ccc12`: the call was inactive and the cell number change is -3.97%. Take `O=c1c(Cl)c(Cl)cnn1Cc1ccccc1Cl`: the Potency is 14.6 µM (active) and the cell number change is -22.7%. As for `O=C(CSc1ccccc1)Nc1nnc(C2CC2)s1`, the result was inactive and the cell number change is 6.15%. Regarding `COc1ccc([C@@H]2C[C@H](c3ccccc3)Oc3cc(OC)c(OC)c(OC)c32)cc1`, the Potency is 4.61 µM (active) and the cell number change was -18.2%. On to `CCN(Cc1ccncc1)C(=O)CSc1ccc2ccccc2c1`, for which the outcome was inactive. Regarding `CCC(C)C(NC(=O)c1ccc(Cl)cc1)C(=O)O` (centres undefined), the call was inactive and the cell number change was -1.98%.

In the case of `CCCNC(=O)Cn1cnc2sc(C(=O)N3CCN(CCC)CC3)c(C)c2c1=O`, the Potency was 32.6 µM (active) and the cell number change was -2.16%. For `CCCNc1c(F)c(F)c2c(C)c3ccccc3nc2c1F`, the Potency was 14.6 µM (active) and the cell number change was 13.7%. Consider `CCOc1ccccc1NC(=O)Cn1c(=O)oc2cc(Cl)ccc21`, for which the “lipid storage change, negative = inhibition” value was 6.22% (inactive) and the cell number change was 6.12%. The like results for `O=C1CCCN1CCCNS(=O)(=O)c1ccc(F)c(F)c1` were, in that order, -21.9% (inactive) and 3.84%. Take `C=CCN1C(=O)C2(OCCCO2)c2cc(Cl)ccc21`: the Potency is 4.11 µM (active) and the cell number change is 7.73%. `Cc1cc(C)cc(OCC(=O)OCC(=O)NCc2cccs2)c1`: the compound was classed as inactive and the cell number change stood at -3.19%. As to `O=C(Cc1ccccc1)NCc1n[nH]c(=S)n1-c1ccc(Br)cc1`, the result was inactive and the cell number change was determined as 12.1%. Take `Cc1cc(-n2c(C)cc(C(=O)COc3cc(F)ccc3[N+](=O)[O-])c2C)no1`: the Potency was 8.2 µM (active) and the cell number change was found to be 1.91%.

Take `CC(CNC(=O)CCC(=O)N1CCOc2ccccc21)c1ccccc1` (centres undefined): the “lipid storage change, negative = inhibition” value is -12.8% (inactive) and the cell number change was 5.19%. In the same order, the values of `O=C(CNC(=O)c1ccccc1)OCc1cccc([N+](=O)[O-])c1` are 0.419% (inactive) and -2.11%.

Consider `O=C(CN1CC(=O)Nc2ccccc21)NCCc1ccc(Cl)cc1Cl`, for which the “lipid storage change, negative = inhibition” value is -1.77% (inactive) and the cell number change was -5.87%. The like results for `COC(c1ccccc1)c1nnc(CCC(=O)N2CCCCCCC2)o1` (centres undefined) were, in that order, 11.6% (inactive) and 7.76%. `O=C(CSc1ncnc2c1nnn2Cc1ccc(F)cc1)NC1CCCCC1`: the Potency is 20.6 µM (active) and the cell number change is -16.3%. For `O=[N+]([O-])c1cc([N+](=O)[O-])c(Oc2c(F)ccc(F)c2F)cc1NN1CCCCC1`, the “lipid storage change, negative = inhibition” value is 27.8% (inactive) and the cell number change was -0.599%.

For the compound `O=C(Nc1cc(C(=O)N2CCN(c3ccccc3O)CC2)ccc1Cl)c1cccs1`, the “lipid storage change, negative = inhibition” value is 0.607% (inactive) and the cell number change is 5.21%. On to `CCCCCCC(=O)Oc1ccc(N2C(=O)CCC2=O)cc1`, for which the “lipid storage change, negative = inhibition” value is 0.0787% (inactive) and the cell number change came out at -4.94%.
